The whole screen tested about 310,000 compounds, of which about 1,300 (0.42%) were called active. What follows is part of a selection rich in actives, with near analogues and random picks from the rest. Values without a mark were called inactive. Cut-off read from the data, not from the text of the source: active = inhibition above about 50%; inactive = the rest.
These compounds were tested against Dual specificity tyrosine-phosphorylation-regulated kinase 1A (Rattus norvegicus) (UniProt Q63470) (assay: inhibition of Dyrk1A kinase activity – biochemical, single point, plate reader, primary screen (AID 504441;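 note: plate controls were vehicle with enzyme for no effect and no enzyme for full effect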)). Conditions: ADP-Glo luminescence, NFATc1 peptide, at 12.5 µM, stronger effect = higher value.

Structure (SMILES)	inhibition
C=CC(=O)Nc1ccc(Nc2ccnc(Nc3ccc(N4CCN(C)CC4)cc3)n2)cc1	24.1%
CN1C(=O)/C(=C\c2ccc(-c3ccccc3)o2)SC1=S	-4.31%
Oc1[nH]c2ccccc2c1N=Nc1c(F)c(F)c(F)c(F)c1F	4.41%
O=C(Nc1ccccc1)Oc1cccc2cccnc12	7.72%
CC(=O)Oc1ccc2c(C)c(CC(C)O)c(=O)oc2c1 (configuration not stated)	2.53%
N#Cc1cccc(CN2CCC(=O)N([C@H](CO)c3ccccc3)CC2)c1	50.1% (active)
Oc1ccccc1/C=N/n1c(-c2cccs2)n[nH]c1=S	-4.73%
O=C(NNC(=O)c1ccccc1O)c1ccccc1O	-1.63%
N=C1C(c2nc3ccccc3s2)=C(O)CN1NC(=O)c1ccc([N+](=O)[O-])cc1	46.9%
CSc1ccc(S(=O)(=O)N2CCC(C(=O)NCCc3ccccc3)CC2)cc1	-0.684%
CCc1cc2c(NC(Cc3ccccc3)C(=O)O)ncnc2s1 (configuration not stated)	2.6%
COc1ccccc1C(=O)Nn1c(-c2cccs2)nc2ccccc2c1=O	32.3%
CCOc1ccc(CCNC(=O)CCc2nnc3ccc(N4CCCC4)nn23)cc1OCC	17.6%
Cc1nc(Nc2ccccc2C)c2cnn(C)c2n1	-5.25%
O=C(COC(=O)c1ccc(F)cc1)Nc1ccc2c(c1)OCO2	-0.789%
CCN(CC)c1ccc(NC(=O)CCc2nnc3ccc(N4CCCCC4)nn23)c(C)c1	59.6% (active)
Cc1c(NS(=O)(=O)c2cccc(C(=O)Nc3ccc(SC(F)F)cc3)c2)c(=O)n(-c2ccccc2)n1C	-4%
CCc1cc2c(NC3CCCC3)ncnc2s1	53.2% (active)
CC(C)c1ccc(/C=C/C(=O)NNC(=O)c2cccnc2)cc1	11.1%

Structure (SMILES)	inhibition
O=C(NCc1ccco1)c1sc2cccc(F)c2c1Cl	1.99%
CN1C(c2ccc(F)cc2)=CS/C1=C(/C#N)c1nnc2n1-c1ccccc1SC2	-1.31%
CC(C)OC(=O)c1ccc(NCc2cc(O)ccc2O)cc1Cl	0.287%
Nc1nc(SCc2ccc([N+](=O)[O-])cc2)c2ncn(C3OC(CO)C(O)C3O)c2n1 (configuration not stated)	56.9% (active)
C[n+]1cccc(C(=O)O)c1	0.48%
NS(=O)(=O)c1ccc(-c2ccc(/C=C3\SC(=O)NC3=O)o2)cc1	87.9% (active)
NC(=O)C1(Nc2ccccc2Cl)CCCC1	-0.756%
Cc1noc(NS(=O)(=O)c2ccc(NC(=O)c3oc4ccc(F)cc4c3C)cc2)c1C	60% (active)
COc1ccc(/C=C2/CCCc3ccccc3C2=O)cc1	11.6%
COc1c(O)cc2oc(-c3ccc(O)c(O)c3)cc(=O)c2c1O	50.5% (active)
CN(c1ccc(O)cc1)c1nc(-c2cccnc2)cs1	3.73%
OCC(O)C1OCOC(C(O)CO)C1O (configuration not stated)	-1.78%
O=C(O)c1ccc(NN=CC2=C(N3CCOCC3)/C(=C/c3ccccc3)CC2)cc1	17.6%
O=C(NCC1(N2CCCCC2)CCCCC1)c1cccc(S(=O)(=O)Nc2ccccc2Cl)c1	-5.86%
CCCCN(C(=O)CSCc1ccc(C)cc1)c1c(N)n(Cc2ccccc2)c(=O)[nH]c1=O	-1.45%
CC1CN(c2nc(Nc3ccccc3)nc(N)c2[N+](=O)[O-])CC(C)O1 (configuration not stated)	42%
CCc1nnc(NC(=O)c2cc(S(=O)(=O)N3CCN(CC)CC3)ccc2Cl)s1	7.13%
COc1ccc(C2NCCCC2c2ccccc2)cc1 (configuration not stated)	-2.56%
